The panel holds about 83,000 compounds, 20% with a hit somewhere; the sample as a whole holds those more often.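 Step 1: grow cells in 96-well plates. Step 2: add test compound at a single concentration. Step 3: incubate 48 h. Step 4: record percent growth.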 A number with no mark means an inactive call. Active and inactive are the calls of the source. How the source made its calls: active means growth percent below 10; inactive means the rest.
How the values were obtained:
Experiment in all cases: NCI-60 one-dose screen, 48 h (100 = growth as untreated, 0 = no growth, -100 = all killed)
Conditions in all cases: 10 µM unless noted
HCT-15 colon = test system: HCT-15 colon
HT29 colon = test system: HT29 colon
SNB-19 CNS = test system: SNB-19 CNS
U251 CNS = test system: U251 CNS
PC-3 prostate = test system: PC-3 prostate
SK-MEL-5 melanoma = test system: SK-MEL-5 melanoma
UACC-62 melanoma = test system: UACC-62 melanoma
SK-MEL-28 melanoma = test system: SK-MEL-28 melanoma
SNB-75 CNS = test system: SNB-75 CNS
LOX IMVI melanoma = test system: LOX IMVI melanoma

SMILES	growth (HCT-15 colon)	growth (HT29 colon)	growth (SNB-19 CNS) [%]	growth (U251 CNS)	growth (PC-3 prostate)	growth (SK-MEL-5 melanoma)	growth (UACC-62 melanoma)	growth (SK-MEL-28 melanoma)	growth (SNB-75 CNS)	growth (LOX IMVI melanoma)
O=S(=O)(Nc1ccc2c(c1)OCO2)c1ccc(-c2cnc(C3CC3)o2)cc1	20.3%	14%	38.1	27.4%	37.9%	30%	33.2%	51.2%		
CCN(CC)c1ccc(NC2=C(Cl)C(=O)c3nc(C)ccc3C2=O)cc1	-52.7% (active)	104%	102	94.3%	74.2%	79.3%	95.2%	37.5%	126%	
CCCCCc1ccc(S(=O)(=O)Nc2cccc(-c3csc(NC(=O)CNCCN(C)C)n3)c2)cc1	26.5%	53.9%	90.4	69.4%	64.7%	73.2%	102%	90.6%	87.5%	
Cc1ccc(C(=O)NN2C(=O)/C(=C/C=C/c3ccco3)SC2=S)cc1	91.6%	110%	94.9	98.7%	92.2%		85.3%	94.4%	94.5%	99.7%
O=C(Nc1cccc(Cl)c1)Nc1nc2ccc([N+](=O)[O-])cc2o1	13.7%	14.3%	19.7	6.13% (active)	5.64% (active)	-13% (active)	2.02% (active)	26%		
COc1ccc(CCN2C(=O)CSC2=S)cc1	56.9%	104%	96.6	102%	88.8%		94.2%	93.9%	94.6%	
O=S(=O)(Nc1cccc2ccccc12)c1ccc(-c2cnc(C3CC3)o2)cc1	14.3%	16.8%	38.8	23.8%	16.5%	7.66% (active)	37.2%	57.7%		
O=C(Nc1ccc(Br)cc1)Nc1nc2ccc([N+](=O)[O-])cc2s1	-11.3% (active)	7.76% (active)	19.1	0.478% (active)	0.887% (active)	-82.2% (active)	-19.6% (active)	6.25% (active)		
O=C(Nc1ccc2c(ccn2Cc2ccccn2)c1)c1cnccn1		109%	102	105%	101%	97.5%	89.6%	111%	57.9%	98.3%
Clc1ccc(N/N=c2/oc3ccccc3cc2-c2cc3ccccc3[nH]2)cc1	59.4%	69.2%	85.4	80.2%	63.9%	82.5%	73.9%	97.7%		
CN1CCC(n2cc(Nc3ncc4c(=O)n(-c5c(Cl)cccc5Cl)cc(Br)c4n3)cn2)CC1	17.1%	6.54% (active)	41.7	27.6%	51.3%		77.8%	63.4%	17.1%	11.9%
Cc1ccc2c(c1)C(=O)/C(=C/c1cccc(F)c1)S2	100%	104%	96.9	101%	86.4%		83.7%	101%	106%	114%
Cc1ccc2sc3c(c2c1)OC(N)=C(C#N)C3c1cccc(F)c1 (stereo not given)	6.97% (active)	-19.6% (active)	35	2.42% (active)	9.24% (active)		18.3%	51.3%	-0.701% (active)	8.96% (active)
COc1cc(-c2nc(SC(C)C)n(C(C)C)c(=O)c2C#N)ccc1OCc1ccccc1	73.8%	91.2%	83.8	32.7%	73.1%		90.4%	96.8%	82.4%	62.1%
